The record followed here is the supplement of paper PMC3414501.

Assay [1] has as its system S. cerevisiae SK1 pCDA2-eGFP (USY613), sporulating. Put plainly: CDA2-GFP sporulation assay sensitivity score (z-score vs DMSO controls); higher = stronger inhibition of sporulation, active = hit call of the paper.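 Note: active if sensitivity score above 5.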
Assay [2] concerns S. cerevisiae NKY1551 his4x/his4B, sporulating. As to the kind of experiment: HIS4 meiotic recombination assay sensitivity score (z-score vs DMSO controls); higher = stronger inhibition of sporulation/recombination, active = hit call of the paper.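 Note: active if sensitivity score above 5.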
Assay [3] relates to S. cerevisiae AD1-9 (efflux-pump deficient), vegetative growth in YPD. As to the kind of experiment: growth sensitivity score (doubling time z-score vs DMSO controls); higher = slower growth, strongly negative scores also mark growth inhibition (complete suppression), active = hit call of the paper. In outline:
(§1)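 Yeast (Saccharomyces cerevisiae BY4741 and AD1-9) was grown in rich medium in microtiter plates from a starting OD600 of 0.065, with optical density read every 15 min over 24 hours. The growth sensitivity score was the difference between compound and solvent-only means, divided by the solvent-only standard deviation. Every experiment had eight solvent-only wells.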

Assay [4] has as its system S. cerevisiae BY4741 (wild-type), vegetative growth in YPD. The assay is described as above. In outline: as §1

Counter-ions that a name gives are not always drawn. Unmarked numbers belong to inactive results.

Regarding `CC[N+](C)(CC)CCOC(=O)C(O)(c1ccccc1)C1CCCCC1` (centres undefined) [Oxyphenonium bromide] (stock concentration (mM, diluted 1:100): 10), the “CDA2-GFP sporulation assay sensitivity score” value in assay [1] is 0.76. In addition, the “HIS4 meiotic recombination assay sensitivity score” value in assay [2] is 1.35. The growth sensitivity score in assay [3] is -1.02; in assay [4] it was 0.39.

On to `CC(C)OC(=O)CCC/C=C\C[C@@H]1[C@@H](CC[C@@H](O)CCc2ccccc2)[C@H](O)C[C@@H]1O` [Latanoprost] (stock concentration (mM, diluted 1:100): 10.3), for which the “CDA2-GFP sporulation assay sensitivity score” value in assay [1] is 8.85 (active). The “HIS4 meiotic recombination assay sensitivity score” value in assay [2] is 0.65. For the same compound, the figures for the growth sensitivity score in assay [3] and in assay [4] were 125 (active) and 0.43, respectively.

For the compound `C#C[C@]1(O)CC[C@H]2[C@@H]3[C@H](C)CC4=C(CCC(=O)C4)[C@H]3CC[C@@]21C` [Tibolone] (stock concentration (mM, diluted 1:100): 10), the “CDA2-GFP sporulation assay sensitivity score” value in assay [1] is 5.97. Moreover, the “HIS4 meiotic recombination assay sensitivity score” value in assay [2] was 1.06. The growth sensitivity score was 10.2 (active) in assay [3] and 0.52 in assay [4].

As for `CN(CCO)CC(O)Cn1cnc2c1c(=O)n(C)c(=O)n2C` (centres undefined) [Xanthinol nicotinate] (stock concentration (mM, diluted 1:100): 10), in assay [1], the “CDA2-GFP sporulation assay sensitivity score” value is 2.12. The “HIS4 meiotic recombination assay sensitivity score” value in assay [2] was -0.61. The figures for the growth sensitivity score in assay [3] and in assay [4] were 0.36 and -1.14, respectively.

For `CCc1ccc(CCOc2ccc(CC3SC(=O)NC3=O)cc2)nc1` (centres undefined) [Pioglitazone hydrochloride] (stock concentration (mM, diluted 1:100): 9.1), the “CDA2-GFP sporulation assay sensitivity score” value in assay [1] was 2.87. The “HIS4 meiotic recombination assay sensitivity score” value in assay [2] is 0.36. Moreover, the growth sensitivity score in assay [3] was -1.03; in assay [4], -0.08.

For the compound `CNCCCC12CCC(c3ccccc31)c1ccccc12` [Maprotilline hydrochloride] (stock concentration (mM, diluted 1:100): 10), in assay [1], the “CDA2-GFP sporulation assay sensitivity score” value is 0.21. The “HIS4 meiotic recombination assay sensitivity score” value in assay [2] is 9.12 (active). Moreover, the growth sensitivity score in assay [3] is 86.6 (active); in assay [4], 2.3 (active).
